hcDAF-12 act = H. contortus DAF-12 nuclear receptor activators, primary screen, cell-based, luminescence, HEK293, lit1-tk-luc reporter; HEK293 hcDAF-12 lit1-tk-luc reporter; 0% DMSO, 100% Δ7-dafachronic acid; activation, % at 6.8 µM; actives 1.4% (n = 370,000); AID 652067, 2013;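 active = activation above the mean of all tested compounds plus 3 SD, cut at about 5.5% in these data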
ssDAF12 agonist = S. stercoralis DAF-12 nuclear receptor activators, primary screen, cell-based, luminescence, HEK293, GRIP1 co-expression, lit1-tk-luc; HEK293 ssDAF-12/GRIP1 lit1-tk-luc reporter; % of 3 µM dafachronic acid response; Nuclear hormone receptor DAF-12 (Strongyloides stercoralis); AID 652126, 2013; actives 1% (n = 370,000); activation, % at 6.8 µM;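 active = activation above the mean over all tested compounds plus 3 SD, cut at about 0.9% in these data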
hgDAF-12 ag = H. glycines DAF-12 receptor agonists, primary screen, cell-based, luminescence, HEK293, GAL4 fusion, UAS-luciferase; Nuclear hormone receptor DAF-12 (Heterodera glycines), GAL4 fusion; activation, % at 6.8 µM; HEK293 GAL4-hgDAF12 UAS-luciferase reporter, agonist luminescence; normalized to butyrate control; actives 1.8% (n = 370,000); AID 687014, 2013;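 active = activation above a cutoff set at the mean of all screened compounds plus 3 SD, cut at about 10% in these data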
DAX1 inh-1 = DAX1 (NR0B1) inhibitors, primary screen, cell-based, HEK293, Gal4-DAX1, luciferase luminescence; actives 0.99% (n = 340,000); inhibition, % at 6.75 µM; Nuclear receptor subfamily 0 group B member 1 (Homo sapiens), P51843; HEK293 Gal4-DAX1 luciferase reporter;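 active = inhibition above the mean over all tested compounds plus 3 SD, cut at about 4.2% in these data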;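 note: inhibition shows as a rise in luminescence from relieved DAX1 repression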
Target sequence (P51843 207-470 limits assumed): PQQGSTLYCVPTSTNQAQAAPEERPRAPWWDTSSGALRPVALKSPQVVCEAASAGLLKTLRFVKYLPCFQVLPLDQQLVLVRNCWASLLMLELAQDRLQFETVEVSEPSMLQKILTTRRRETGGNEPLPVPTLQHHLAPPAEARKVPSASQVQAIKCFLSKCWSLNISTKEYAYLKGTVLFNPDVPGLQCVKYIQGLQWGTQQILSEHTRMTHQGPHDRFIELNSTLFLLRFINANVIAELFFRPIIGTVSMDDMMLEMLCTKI
DAX1 inh-2 = DAX1 (NR0B1) inhibitors on StAR promoter, primary screen, cell-based, luminescence, SF-1 (NR5A1), full-length DAX-1. actives 1.1% (n = 370,000). inhibition, % at 6.8 µM. AID 652010, 2013. HEK293T StAR-luciferase reporter, SF-1/DAX-1 repression relief;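 active = inhibition above the mean over all tested compounds plus 3 SD, cut at about 3.6% in these data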;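 note: higher inhibition means more luminescence from relief of DAX-1 repression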
LXR ag = LXR agonists, Gal4 luciferase reporter, confirmation, counter-screen for hcDAF-12 agonist project, cell-based, luminescence, HEK293, H. contortus campaign. activation, % at 6.8 µM. shares compounds with hcDAF-12 act. 3,400 tested, under 10 active. HEK293 Gal4-LXR tk-luc reporter, 24 h; normalized: DMSO 0%, positive control 100%;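 active = mean percent activation of the reporter above a cutoff set as the average over tested compounds plus their standard deviation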
hcDAF12 conf = H. contortus DAF-12 receptor agonists, confirmation, cell-based, luminescence, HEK293, lit1-tk-luc, triplicate | actives 61% (n = 3,400) | HEK293 hcDAF-12 lit1-tk-luc reporter; % of Δ7-dafachronic acid response | shares compounds with hcDAF-12 act | AID 743032, 2013 | activation, % at 6.8 µM;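 active = mean activation across triplicate tests above the threshold derived from the earlier primary screen, cut at about 5.5% in these data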
Of the large screens only hits and unclear results are named; the others gave an inactive call (follow-up assays come after a bar, where shown). A selection: hits, their analogues and other compounds. The true share with any hit is near 4.1%.

C/C(=N\NC(=O)c1ccncc1)c1cccs1	none
O=c1c2cc(F)ccc2[nH]c(=S)n1CCCN1CCOCC1	hcDAF-12 act 10.6 | LXR ag inactive | hcDAF12 conf inactive
CN(C)Cc1c(C(=O)Nc2ccccc2)[nH]c2ccccc12	hcDAF-12 act 7.1 | LXR ag inactive | hcDAF12 conf inactive
CCOC(=O)c1nc2ccccc2nc1C	hcDAF-12 act 6.9 | LXR ag inactive | hcDAF12 conf inactive
Cc1ccc(-c2nnn(CC(=O)N3CCCCC3)n2)o1	none
Brc1cccc(-c2nc3c4ccccc4ccn3c2Cc2ccccc2)c1	hcDAF-12 act 7.2, ssDAF12 agonist 1.0 (no result: DAX1 inh-1) | LXR ag inactive | hcDAF12 conf 7.4
O=C(NN1C(=O)c2ccccc2NC1c1ccco1)c1ccc(Br)cc1 (configuration not stated)	none
Cc1ccc(C2=NN(C(=O)CCCC(=O)O)C(c3ccc4c(c3)OCO4)C2)cc1 (configuration not stated)	none
Cc1ccc(C(=O)Nc2cccc3cccnc23)cc1Br	hcDAF-12 act 6.9 (no result: DAX1 inh-1) | LXR ag inactive | hcDAF12 conf 7.8
CCc1cc2c(N[C@@H](Cc3c[nH]c4ccccc34)C(=O)O)ncnc2s1	hcDAF-12 act 8.0 | LXR ag inactive | hcDAF12 conf inactive
O=C(NC(=S)Nc1cccnc1Cl)c1ccc(Cl)cc1	hcDAF-12 act 10.3, ssDAF12 agonist 1.1, hgDAF-12 ag 15.4 | LXR ag inactive | hcDAF12 conf 14.9
Cc1sc2ncnc(N[C@@H](Cc3c[nH]c4ccccc34)C(=O)O)c2c1C	hcDAF-12 act 7.0 | LXR ag inactive | hcDAF12 conf 5.7
O=C(NCCc1c[nH]c2ccccc12)OCc1cn(Cc2cccc(Cl)c2)nn1	hcDAF-12 act 6.6 (no result: DAX1 inh-1) | LXR ag inactive | hcDAF12 conf inactive
O=C(/C=C/Nc1ccc(F)c(Cl)c1)c1ccco1	hcDAF-12 act 8.8, ssDAF12 agonist 1.7 | LXR ag inactive | hcDAF12 conf 11.7
O=C(NCc1ccc(F)cc1)c1cc2ccccn2n1	none
CCOc1ccccc1CN1CCN(Cc2cc3ccccc3[nH]2)CC1CCO (configuration not stated)	hcDAF-12 act 7.0 | LXR ag inactive | hcDAF12 conf inactive
CCCCCCCCN1C(=O)[C@@H](CC(=O)NCc2ccc(OC)c(OC)c2)C[C@@]2(C(=O)OC)C1=C[C@H](COCc1ccccc1)O[C@@H]2C	none (no result: DAX1 inh-1)
CCN(CC)c1ccc(/C=N/NC(=O)c2ccccn2)cc1	hcDAF-12 act 6.8, hgDAF-12 ag 11.1 | LXR ag inactive | hcDAF12 conf 7.1
Cc1csc(NC(=O)C2COc3ccccc3O2)n1 (configuration not stated)	hcDAF-12 act 7.0 | LXR ag inactive | hcDAF12 conf inactive
CN(C)N1C(N)=C(C#N)C(c2ccccc2)C2=C1CC(C)(C)CC2=O (configuration not stated)	none
Cc1ccc(SCC(=O)Nc2ccc(N3CCN(c4ccccc4)CC3)c(F)c2)cc1	none
O=C1N2Cc3ccccc3C2CS(=O)(=O)N1Cc1ccccc1 (configuration not stated)	none (no result: DAX1 inh-1)
CCC(C(=O)Nc1ccccc1N1CCCC1)c1ccccc1F (configuration not stated)	none (no result: DAX1 inh-1)
CCOC(=O)n1ccc(C(=O)Nc2ccccc2F)n1	none
Clc1ccc(CSc2ccc(-c3ccco3)nn2)cc1	none
FC(F)(F)c1nc2ccccc2c2nc3ccccc3n12	hcDAF-12 act 8.3 | LXR ag inactive | hcDAF12 conf inactive
CC(C)(C)NC(=S)N/N=C/c1cc(Br)c(O)c(Br)c1	hcDAF-12 act 7.4 | LXR ag inactive | hcDAF12 conf inactive
Cc1ccc(-n2c3c(cc(C(=O)NC4CCSC4=O)c2=O)C(=O)CC(C)(C)C3)cc1 (configuration not stated)	hcDAF-12 act 6.9 | LXR ag inactive | hcDAF12 conf inactive
Cc1ccc(Cl)c2c(N=Nc3ccccc3)c(O)[nH]c12	hcDAF-12 act 7.7, ssDAF12 agonist 0.9, DAX1 inh-1 6.3 | LXR ag inactive | hcDAF12 conf 10.4
CC(C)C(=O)Nc1ccc(NC(=O)c2ccccn2)cn1	hcDAF-12 act 6.7 | LXR ag inactive | hcDAF12 conf inactive
CCCCCCn1c(NCC)nc2c1c(=O)n(C)c(=O)n2C	none
N/C(=N\OC(=O)c1cccc(Cl)c1)c1ccccn1	hcDAF-12 act 12.6, DAX1 inh-2 3.9 | LXR ag inactive | hcDAF12 conf 8.2
COc1ccccc1NC(=O)N1CCC(c2nnc(SCC(N)=O)n2C)CC1	none
O=C(Nc1ccc2c(c1)OCO2)OC1CCC12CCC(c1ccccc1)CC2 (configuration not stated)	none (no result: DAX1 inh-1)
CC(=O)Nc1ccc(C(=O)N(C)C(C(=O)Nc2ccc(C)cc2)c2ccccn2)cc1 (configuration not stated)	none
O=C(/C=C/c1ccccc1)C1=C(O)C(=O)N(CCO)C1c1ccccc1[N+](=O)[O-] (configuration not stated)	none
COc1ccc(C(=O)OCC(=O)c2ccc[nH]2)c(OC)c1	hcDAF-12 act 6.7 | LXR ag inactive | hcDAF12 conf inactive
Cc1csc(-c2ccc3cc(Cl)cc(Cl)c3n2)n1	hcDAF-12 act 10 (no result: DAX1 inh-1) | LXR ag inactive | hcDAF12 conf 11
O=C(NC1CCCC1)C(c1ccccc1)n1c(-c2ccc3c(c2)CCO3)nc2ccccc21 (configuration not stated)	none (no result: DAX1 inh-1)
O=C(CSc1nnc(-c2ccc(O)cc2)o1)N1CCOCC1	none
O=C(O)CC/C(=N\NC(=O)c1ccncc1)c1ccccc1	none
CC(=O)Nc1ccc(SCC(=O)c2cc(C)n(-c3ccccc3)c2C)cc1	none
Cn1cc(-c2nnc(-c3ccccc3)o2)c2ccccc21	hcDAF-12 act 7.9, ssDAF12 agonist 1.3, hgDAF-12 ag 17.0 | LXR ag inactive | hcDAF12 conf 18.0
Cc1c(/C=N/NC(=O)c2ccc3c(c2)OCO3)cnn1C	none
O=C(CSCC(=O)Nc1nc(-c2ccc3c(c2)OCO3)cs1)Nc1nccs1	hcDAF-12 act 8.4 | LXR ag inactive | hcDAF12 conf inactive
O=C(/C=C/Nc1cccc(F)c1)c1ccco1	hcDAF-12 act 8.8, ssDAF12 agonist 1.4, hgDAF-12 ag 11.7 | LXR ag inactive | hcDAF12 conf 8.1
CC(/C=N/N1CCN(c2ccccn2)CC1)=C\c1ccccc1	hcDAF-12 act 6.7 | LXR ag inactive | hcDAF12 conf inactive

Screens (PubChem BioAssay)
